# Hit rate of the full screen: of about 68,000 compounds, about 2,700 (4%) showed an effect of 50% or more. The list comes from a sample in which strong results are over-represented; it also holds similar structures and randomly drawn compounds.
# System: Plasmodium berghei
# Assay: Screen against P. berghei liver stage (PbLuc), transformed with Luciferase, at 2uM
# Format: functional, HepG2
# Details: tested at 2 uM
row,SMILES,INHIBITION [%]
1,CC(Cn1cccn1)NC(=O)Nc1nccs1 (centres undefined),43.93
2,CNC(=O)COC(=O)c1cccc(-n2ccc(C(F)(F)F)n2)c1,10.31
3,O=C(N1CCCO1)[C@@]12CCO[C@@H]1CCN(Cc1cccs1)C2,17.31
4,CSCC[C@@H](CO)n1ccnc1-c1nccn1C,17.37
5,O=C(N1CCOCC1)N1CCc2ncnc(NC3CCC3)c2CC1,24.36
6,COCCCC(=O)Nc1cc(Cl)c(Cl)cn1,66.26
7,c1cnc(N2CCCC3(CCN(CC4CCC4)C3)C2)nc1 (centres undefined),-20.98
8,Cc1ncsc1C(=O)N1CCN(Cc2ccccc2)CC1C (centres undefined),-12.06
9,Cc1cccnc1NC(=O)N(CCO)Cc1ccsc1,36.95
10,COc1ccc(CN2C[C@@H]3CN(Cc4cccnc4)CCO[C@@H]3C2)cc1,39.57
11,O=C(c1ccc(S(=O)(=O)NCC(F)F)cc1)N1C[C@H]2CNC[C@H]2C1,57.75
12,CCn1c(CC2CCN(S(=O)(=O)Cc3ccccc3)CC2)nn(C)c1=O,22.09
13,COC(=O)CC(c1ccc(OC)c(OC)c1OC)c1c(O)n[nH]c1C (centres undefined),-8.07
14,CC(C)c1nc2cc(NC(=O)c3n[nH]c4c3CCC4)ccc2n1C,-12.41
15,CC(C)CC(=O)N1C[C@@H]2CCN(c3cnccn3)C[C@@H]2C1,20.51
16,COCCN1C(=O)CCC12CCC(NCc1ccc(OC)cc1)CC2 (centres undefined),25.43
17,COc1ccc(C2SCC(=O)Nc3ccsc32)cc1OC (centres undefined),7.62
18,CC(C)Cn1cnc2ccc(NC(=O)CCCn3cccn3)cc2c1=O,16.03
19,CC(C)Oc1ncnc2c1CCN(Cc1ccc(F)cc1)CC2,1.08
20,CC(C)NC(=O)N1CCOC2(CNC2)C1,44.13
21,Cc1nc(CN2CCCC(Cn3cc(CCO)nn3)C2)c2ccccn12 (centres undefined),-27.82
22,COc1ccnc(C(=O)N2CCCC(c3noc(C)n3)C2)c1 (centres undefined),11.71
23,Cc1cc(C)c(C(=O)N2CCc3c(ncn3CCc3ccccc3)C2)[nH]1,0.51
24,COCCCN1CCc2cncnc2C1,-12.48
25,CNS(=O)(=O)c1cnccc1N1CCN(C(C)C)CC1,15.75
26,COc1cccc([C@H]2CN(C(=O)c3ccccc3)[C@@H]3CCCN[C@H]23)c1,34.48

row,SMILES,INHIBITION [%]
1,Cc1noc(C(C)C)c1C(=O)NCC(c1ccsc1)N(C)C (centres undefined),63.95
2,COC(=O)NCC(=O)NCC(C)(C)c1cccc(Br)c1,19.07
3,O=C(CCC1CCCC1)N1CCCC(c2ncc3c(n2)CCNC3)C1 (centres undefined),24.89
4,O=C(c1ccc2ccccc2c1)C1CCCN(C(=O)Cn2cncn2)C1 (centres undefined),25.9
5,CCN(Cc1ccc2c(c1)OCCO2)S(=O)(=O)N(C)C(C)C,63.95
6,Cc1cccc(-n2ncc3c(=O)n(CCN4CCCCC4)cnc32)c1C,-34.12
7,Cc1noc([C@H]2C[C@H]3OCC[C@H]3N(C3CCC3)C2)n1,44.94
8,CN(c1ccc(F)cc1)S(=O)(=O)c1cc2c(c(C(=O)O)c1)OCCO2,26.75
9,COc1c[nH]c(C(=O)Nc2nc(C(C)(C)C)cs2)cc1=O,34.71
10,O=C(NCCNc1ncccn1)N1CCc2ccccc2C1,-17.17
11,COC(=O)c1cccc2nc([C@H]3CCN(Cc4ccccc4)C3)oc12,1.29
12,CC(C)C(=O)N1CCC2(CC1)NC(=O)[C@H]1CN(Cc3cccnc3)C[C@H]12,37.54
13,CN1CCOC[C@H]1c1nc(-c2cccnc2)c[nH]1,5.77
14,O=C(c1cn(CC(=O)N2CCCCC2)c2ccccc12)C1CC1,-27.61
15,CCN1CC(C(=O)NCc2ccccc2-n2cccn2)CC1=O (centres undefined),24.91
16,CNc1ccc(Cl)cc1C(=O)N1CCC(Cn2cc(CN)nn2)CC1,3.72
17,OC(CN1CCN(CC2CC2)CC1)c1ccc(Br)cc1 (centres undefined),50.32
18,COc1cccc(CNCC2CCN(CC(C)O)CC2)c1OC (centres undefined),61.96
19,CCc1nccn1CCCNC(=O)CN1CCN(c2ncccn2)CC1,52.57
20,COc1ccc(CN2CCC(c3cc(O)nc(C)n3)C2)c(OC)c1 (centres undefined),52.01
21,CC(NC(=O)c1ccc(=O)n(C)c1)c1ccccc1-n1cccn1 (centres undefined),51.64
22,CCc1cc(N2CCC(n3cc(C(=O)NC4CC4)nn3)CC2)ncn1,52.66
23,Nc1cc2c(nn1)CCN(C(=O)C1CCc3ccccc31)C2 (centres undefined),16.89
24,Cc1cc(C(F)(F)F)nc(CNc2cc(C)nc3cc(C)nn23)n1,-15.4
25,Cc1ccc(C(=O)N2CCC3(CCCCC3)C2)c(=O)[nH]1,-8.54
26,Nc1ncc(-c2ccc(Cl)cc2)c(C2CCCNC2)n1 (centres undefined),37.63

row,SMILES,INHIBITION [%]
1,Cn1cc(C2CCCN2C(=O)COCCc2ccccc2)cn1 (centres undefined),50.76
2,CCc1noc(CS(=O)(=O)C(C)c2nc(C3CC3)no2)n1 (centres undefined),57.16
3,NS(=O)(=O)Cc1ccc(CNC(=O)NCC2CCOC2)cc1 (centres undefined),-27.91
4,CNC(=O)c1cccc(CNC(C)c2cc(Cl)ccc2OC)c1 (centres undefined),19.81
5,CC(OCC1CC1)C(=O)Nc1cccc(C(=O)Nc2ccccn2)c1 (centres undefined),-5.74
6,Cc1nsc(NC2CCOC3(CCCCC3)C2)n1 (centres undefined),62
7,COCCC(=O)N1CC[C@@H]2O[C@@H](C)C[C@H]2C1,22.01
8,Cc1noc(C)c1CNC(=O)N(C1CC1)C(C)c1ccco1 (centres undefined),50.91
9,COc1ccccc1CC(=O)N1CCC(NCc2ccccn2)CC1,57.64
10,COc1c(C2CCCN2Cc2nc(C3CC3)no2)c(C)nn1C (centres undefined),-13.46
11,CC(C)N(Cc1cccnc1)C(=O)CCSc1ccc(C#N)cc1,16.72
12,c1ncc(-c2cn(CCSc3cnn[nH]3)nn2)cn1,70.58
13,COCCN1CCC(CNC(=O)C2(c3ccc(Br)cc3)CCCC2)C1 (centres undefined),66.2
14,CN(Cc1ccco1)Cc1cnc2n1CCN(c1ncccn1)CC2,-6.14
15,CC(C)CCc1nc(CNCC2CCCN2c2cccnn2)cs1 (centres undefined),15.47
16,COCCN(Cc1ccc(C)o1)C(=O)Nc1nnc(C(F)F)s1,-44.8
17,O=C(c1cc(-c2ccc(O)cc2)n[nH]1)N1CCCC1c1cccnc1 (centres undefined),35.01
18,CC(C)(C)c1ccc(-n2ncc3c2CCCC3N)cc1 (centres undefined),46.95
19,CC(C)c1nnc2n1CC(CNC/C=C/c1ccccc1)CC2 (centres undefined),4.8
20,Cc1ccc(F)cc1S(=O)(=O)NCc1cccc(C(=O)N2CCCC2)c1,33.8
21,Cc1ccc2c(n1)N(C)CCN(Cc1ccco1)C2,29.89
22,Cn1c(C2CCCN2C(=O)CN2CSCC2=O)nc2ccccc21 (centres undefined),-73.81
23,COCCN1C[C@@H]2CCCO[C@@H]2[C@H](N(C)Cc2ccco2)C1,45.82
24,CSC1(CNC(=O)NC(C)c2ccc(F)c(F)c2)CCOCC1 (centres undefined),-90.61
25,CC(C)(O)CCc1ccc(C(=O)NCC2CCCOC2)cc1 (centres undefined),42.27
26,O=C(CCO)N1C[C@H]2CN(c3ccccc3)C(=O)[C@H]2C1,54.01

row,SMILES,INHIBITION [%]
1,COc1cccc(S(=O)(=O)N2CCCc3c(OC)nn(C)c3C2)c1,39.57
2,Cc1noc2ncc(C(=O)N3CCCC3c3ccncc3)cc12 (centres undefined),-52.51
3,Cc1cc(N(C)CCC(O)c2ccccc2)n2nccc2n1 (centres undefined),26.35
4,CCN1CCOC(CNCc2ccc(C)s2)C1 (centres undefined),-19.02
5,O=C(C1CCOC1)N1CCN(Cc2ccc3c(c2)CCO3)CC1 (centres undefined),47.87
6,CC(C)NC(=O)NCc1nnc2n1C(C(=O)N(C)C)CC2 (centres undefined),24.34
7,COc1ccc(C(=O)N2CCCC(n3nc(C)nc3C)C2)c(OC)c1 (centres undefined),-42.39
8,CC(C)C(=O)N1CCc2onc(C(=O)NCCN(C)C)c2C1,11.37
9,Cc1cnn(CCNC(C)C(=O)Nc2ccc(Cl)cn2)c1 (centres undefined),67.44
10,CCS(=O)(=O)CCN1CCC(N(C)Cc2ncc(C)o2)C1 (centres undefined),31.55
11,COc1ccc(NC(=O)Cc2c(C)nn(C)c2C)cc1F,18.15
12,CC(C)C1CN(Cc2nccn2C(C)C)CCC(=O)N1CC1CC1 (centres undefined),-17.17
13,Cc1nc2cc(=O)[nH]n2c(C)c1CNC(=O)c1cnn(C(C)(C)C)c1,-46.8
14,Cn1cc(C(=O)N2CCCC(c3cc(O)n(C)n3)C2)cn1 (centres undefined),27.39
15,C1CCC(CN2Cc3nnn(CC4CC4)c3C(COCC3CC3)C2)C1 (centres undefined),-6.19
16,CC(C)c1n[nH]c(C2CN(CCCS(C)(=O)=O)CCO2)n1 (centres undefined),69.11
17,CC(C)O[C@@H]1CC[C@H]2[C@H]1OCCN2C(=O)c1nn(C)c2ccccc12,-13.37
18,CCS(=O)(=O)c1ncc(CN(C)Cc2ccccn2)n1CCOC,-40.94
19,CCC(C)c1cc(C(=O)N(CC(=O)NC)c2cccc(F)c2)on1 (centres undefined),-7.58
20,COC(=O)CN(C(=O)c1ccc(Cl)o1)c1cccc(F)c1,34.65
21,Clc1ccc(C2(CNC3=NCCN3)CCCC2)cc1,6.85
22,Cc1noc(C(C)N2CCN(CCOCC(F)(F)F)CC2)n1 (centres undefined),36.95
23,CCn1c(Cn2cncn2)nnc1C1CCN(CC2[C@H]3CNC[C@@H]23)CC1 (some centres undefined),-11.68
24,COc1ccccc1C1(CNc2ccc(C(=O)N(C)C)cn2)CC1,50.61
25,CCc1noc(CNc2ccc(C(=O)N3CCCC3)cc2C)n1,24.15
26,CC(C)Oc1cc(N2CCC(C(N)=O)CC2)nc(N)n1,54.41

# — ChEMBL document CHEMBL4513216, “Probing the Open Global Health Chemical Diversity Library for Multistage-Active Starting Points for Next-Generation Antimalarials” (ACS Infect Dis, 2020)
